# Source: PubChem BioAssay (EPA / NIEHS)
# Results filed as inconclusive are left out. The source made the active and inactive calls. How the source made its calls: active means hit-call score of the fitted dose curve at least 0.9, where 1 is the maximum; inconclusive means response in the unintended direction; inactive means score below 0.9.
# Experiments:
# [1] = target: bovine Estrogen Receptor (ER), ESR1 (gene 407238) (UniProt P49884); assay: NVS_NR_bER: NovaScreen (NVS) Nuclear Receptor Binding Assay for bovine Estrogen Receptor (ER) (AID 2283345);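 further: actives lower the bound radioligand count which means they displace the ER ligand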
# In short: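 Displacement of a radioligand from estrogen receptor in bovine uterine membrane preparations; scintillation signal taken at 18 hours, DMSO as baseline. Single-concentration duplicates (25 uM) preceded concentration-response follow-up of actives.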
# [2] = target: Estrogen receptor (Homo sapiens) (UniProt P03372); assay: OT_ER_ERaERa_1440: Odyssey Thera (OT) 24-hour HEK293T Protein-Complementation Assay for Estrogen Receptor-alpha/-alpha Homodimer (AID 2283349);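 further: hits raise fluorescence above DMSO for agonists and antagonists alike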
# In short: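 Stably transfected HEK293T; ERα LBD homodimer PCA. 24 h dosing, fluorescence intensity read, gain-of-signal vs DMSO.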
# [3] = target: Estrogen receptor (Homo sapiens) (UniProt P03372); assay: OT_ER_ERaERa_0480: Odyssey Thera (OT) 8-hour HEK293T Protein-Complementation Assay for Estrogen Receptor-alpha/-alpha Homodimer (AID 2283351);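 further: rise in fluorescence from reassembled reporter fragments on ERα LBD homodimer in nucleus or whole cell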
# In short: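 Cells were treated for 8 hours, then imaged on a laser scanning plate cytometer. Complementation of reporter fragments fused to the human ERα ligand-binding domain (residues 310-547) in HEK293T gave fluorescence, and gain of signal over vehicle was fitted.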
# [4] = target: T1, Estrogen receptor (Homo sapiens) + Estrogen receptor beta (Homo sapiens) (UniProt P03372+Q92731); assay: OT_ER_ERaERb_0480: Odyssey Thera (OT) 8-hour HEK293T Protein-Complementation Assay for Estrogen Receptor-alpha/-beta Heterodimer (AID 2283352)
# In short: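 HEK293T protein-fragment complementation assay of ER-alpha/ER-beta LBD heterodimerisation, read 8 h after dosing. Mean nuclear/cytoplasmic fluorescence intensity measured by laser scanning cytometry; gain of signal fitted relative to DMSO.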
# [5] = target: T1, Estrogen receptor (Homo sapiens) + Estrogen receptor beta (Homo sapiens); assay: OT_ER_ERaERb_1440: Odyssey Thera (OT) 24-hour HEK293T Protein-Complementation Assay for Estrogen Receptor-alpha/-beta Homodimer (AID 2283356);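 further: heteromer of ER alpha and ER beta binding domains; hits raise reporter fluorescence and both agonists and antagonists give an increase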
# In short: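 HEK293T stably expressing a PCA of ER alpha LBD (aa 310-547) and ER beta LBD (aa 263-489). After 24 h compound exposure, mean fluorescence intensity in nucleus (agonists) or nucleus and cytoplasm (antagonists) measured by laser scanning cytometry versus vehicle.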
# [6] = target: Estrogen receptor beta (Homo sapiens) (UniProt Q92731); assay: OT_ER_ERbERb_0480: Odyssey Thera (OT) 8-hour HEK293T Protein-Complementation Assay for Estrogen Receptor-beta/-beta Homodimer (AID 2283357);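 further: active means signal gain over DMSO baseline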
# In short: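 Fluorescence gain from complemented reporter fragments on ER-beta LBD homodimer in HEK293T was quantified against DMSO controls after 8 h treatment, fixation in 4% formaldehyde and Draq5 staining.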
# PGR (gene 5241) = PGR (gene 5241) (UniProt P06401); assay: NVS_NR_hPR: NovaScreen (NVS) Nuclear Receptor Binding Assay for human Progestron Receptor (PR) (AID 2283360);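 further: active means loss of bound radioligand signal versus DMSO baseline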
# In short: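 T47D-derived receptor preparation, cell-free, with tritiated or iodinated radioligand displacement measured by scintillation 18 h post-dosing. Single 25 uM duplicate screen, then concentration series; signal loss relative to DMSO.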
# [7] = tested on: guinea pig Histamine Receptor (H2), gene 100729734; assay: NVS_GPCR_gH2: NovaScreen (NVS) G Protein-Coupled Receptor Assay for guinea pig Histamine Receptor (H2) (AID 2283342)
# In short: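 Guinea pig striatal membrane preparation with specific radioligand; bound counts measured by filtration and scintillation 1 h post-dosing, DMSO as baseline. Chemicals passing a 25 uM duplicate screen were titrated to a 50 uM maximum.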
# NCBI gene 100848466 = assay: NVS_NR_bPR: NovaScreen (NVS) Nuclear Receptor Binding Assay for bovine Progextron Receptor (PR) (AID 2283343);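 on AC50: actives lower bound radioligand signal below DMSO meaning displacement of the label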
# In short: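 Steps: bovine uterine membranes were dosed with chemical alongside radioligand, incubated 18 hours, then radiodetected by scintillation counting. Initial testing used 25 uM in duplicate; confirmed actives were rerun as concentration series.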
# [8] = target: human Peroxisome Proliferator-activated Receptor alpha (PPARa), PPARA (gene 5465) (UniProt Q07869); assay: NVS_NR_hPPARa: NovaScreen (NVS) Nuclear Receptor Binding Assay for human Peroxisome Proliferator-activated Receptor alpha (PPARa) (AID 2283359);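 further: activity means loss of TR-FRET signal versus DMSO baseline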
# In short: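 One-hour incubation, cell-free extracted protein, TR-FRET binding readout; signal loss vs DMSO scored. Screen: 25 uM duplicates, confirmatory dose series for actives.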
# [9] = target: bovine Gamma-Aminobutyric Acid Type A Receptor Agonist (GABAR Agonist), GABRA1 (gene 780973) (UniProt P08219); assay: NVS_LGIC_bGABAR_Agonist: NovaScreen (NVS) Ligand-Gated Ion Channel Assay for bovine Gamma-Aminobutyric Acid Type A Receptor Agonist (GABAR Agonist) (AID 2283338)
# In short: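 Radioligand binding to bovine cerebellar membranes in agonist format, read by filter-based scintillation counting after 1 h. Primary screen in duplicate at 25 uM, with actives followed in concentration series. Gain of signal versus DMSO.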
# [10] = target: human Constitutive Androstane Receptor (CAR), NR1I3 (gene 9970) (UniProt Q14994); assay: NVS_NR_hCAR_Antagonist: NovaScreen (NVS) Nuclear Receptor Binding Assay for human Constitutive Androstane Receptor Antagonism (CAR) (AID 2283344)
# In short: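 Single 25 uM duplicate primary screen, with concentration-series follow-up on actives. Cell-free binding format run in antagonist mode, TR-FRET signal taken 1 h post-dose; activity is signal loss relative to DMSO.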
# [11] = target: Androgen Receptor/SRC-1 Co-activator, AR (gene 367) (UniProt P10275); assay: OT_AR_ARSRC1_0960: Odyssey Thera (OT) 16-hour HEK293T Protein-Complementation Assay for Androgen Receptor/SRC-1 Co-activator (AID 2283353);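 further: actives raise the signal above DMSO so potency reflects increased AR and SRC-1 complex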
# In short: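 Stable HEK293T line carries AR and SRC-1 each linked to a Venus fragment; chemicals are applied for 16 h, cells imaged at two wavelengths, and the 488 nm nucleus/cytoplasm ratio is taken as the signal, rising relative to DMSO.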
# [12] = target: Androgen Receptor/SRC-1 Co-activator, AR (gene 367) (UniProt P10275); assay: OT_AR_ARSRC1_0480: Odyssey Thera (OT) 8-hour HEK293T Protein-Complementation Assay for Androgen Receptor/SRC-1 Co-activator (AID 2283354);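 further: hits raise the complementation signal above DMSO so AC50 marks enhancers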
# In short: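 After 8 h dosing, stably expressing HEK293T cells with split-Venus AR/SRC-1 fusions were imaged (488, 635nm). The 488nm N/C ratio per image gave the endpoint, analysed in the positive direction against DMSO.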
# [13] = target: Estrogen receptor (Homo sapiens) (UniProt P03372); assay: NVS_NR_hER: NovaScreen (NVS) Nuclear Receptor Binding Assay for human Estrogen Receptor (ER) (AID 2283348)
# In short: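 Radiodetection of ligand displacement in a lysate-based, cell-free format using MCF7 extracts, read at 18 hours. Duplicate 25 uM primary testing, then concentration series for actives.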
# [14] = target: Retinoic acid receptor alpha (Homo sapiens) (UniProt P10276); assay: NVS_NR_hRAR_Antagonist: NovaScreen (NVS) Nuclear Receptor Binding Assay for human Retinoic Acid Alpha Receptor Antagonism (RAR) (AID 2283358)
# In short: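 Chemicals were first tested in duplicate at 25 uM, then actives in concentration series, in a cell-free TR-FRET antagonist binding format. Measurements were taken 2 hours after dosing and loss of signal was evaluated against DMSO controls.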
# [15] = target: rat Glycine Receptor, Strychnine-sensitive (GlyRStrySens), Glra1 (gene 25674) (UniProt P07727); assay: NVS_LGIC_rGlyRStrySens: NovaScreen (NVS) Ligand-Gated Ion Channel Assay for rat Glycine Receptor, Strychnine-sensitive (GlyRStrySens) (AID 2283341)
# In short: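 Radioligand displacement on rat spinal cord membranes, 1 hr, filter scintillation read-out. Single-concentration duplicate screen at 25 uM; chemicals meeting threshold (e.g., 30% inhibition) rerun in concentration-response up to 50 uM. Loss of binding fitted versus DMSO.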
# Sequence of Estrogen receptor (Homo sapiens) (P03372 whole entry, looked up, the tested form may be a part): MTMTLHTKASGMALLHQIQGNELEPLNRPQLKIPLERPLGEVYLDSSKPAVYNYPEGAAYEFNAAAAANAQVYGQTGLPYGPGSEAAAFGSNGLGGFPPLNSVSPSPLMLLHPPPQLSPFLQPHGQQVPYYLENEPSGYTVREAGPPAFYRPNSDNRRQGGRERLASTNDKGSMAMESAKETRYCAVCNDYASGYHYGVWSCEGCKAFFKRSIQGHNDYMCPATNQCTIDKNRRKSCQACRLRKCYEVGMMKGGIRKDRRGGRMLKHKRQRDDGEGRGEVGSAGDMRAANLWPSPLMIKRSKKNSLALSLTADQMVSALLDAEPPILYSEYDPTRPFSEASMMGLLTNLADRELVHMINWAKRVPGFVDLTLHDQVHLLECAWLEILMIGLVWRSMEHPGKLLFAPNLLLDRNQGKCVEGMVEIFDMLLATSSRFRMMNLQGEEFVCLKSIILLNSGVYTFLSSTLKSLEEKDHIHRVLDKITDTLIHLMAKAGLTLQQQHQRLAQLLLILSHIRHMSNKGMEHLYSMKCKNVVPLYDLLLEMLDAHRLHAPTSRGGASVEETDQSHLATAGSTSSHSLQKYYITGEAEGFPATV
# T1 sequence (P03372 whole entry, looked up, the tested form may be a part): as above
# T1 sequence (Q92731 whole entry, looked up, the tested form may be a part): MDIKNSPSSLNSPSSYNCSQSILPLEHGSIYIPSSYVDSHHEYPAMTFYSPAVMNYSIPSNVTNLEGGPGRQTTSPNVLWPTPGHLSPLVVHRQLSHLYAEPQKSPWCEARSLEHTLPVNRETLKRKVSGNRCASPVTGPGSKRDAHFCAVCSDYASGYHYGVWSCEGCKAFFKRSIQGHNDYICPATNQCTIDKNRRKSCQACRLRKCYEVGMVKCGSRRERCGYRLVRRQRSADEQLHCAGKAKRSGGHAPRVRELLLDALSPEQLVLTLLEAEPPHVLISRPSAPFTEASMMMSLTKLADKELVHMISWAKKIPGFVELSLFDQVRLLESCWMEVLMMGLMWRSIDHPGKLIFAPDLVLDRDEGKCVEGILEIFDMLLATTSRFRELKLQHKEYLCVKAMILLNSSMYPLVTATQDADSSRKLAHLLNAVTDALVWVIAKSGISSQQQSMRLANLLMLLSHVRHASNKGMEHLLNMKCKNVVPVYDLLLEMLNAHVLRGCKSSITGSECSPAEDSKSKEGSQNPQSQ
# Sequence of PGR (gene 5241) (P06401 whole entry, looked up): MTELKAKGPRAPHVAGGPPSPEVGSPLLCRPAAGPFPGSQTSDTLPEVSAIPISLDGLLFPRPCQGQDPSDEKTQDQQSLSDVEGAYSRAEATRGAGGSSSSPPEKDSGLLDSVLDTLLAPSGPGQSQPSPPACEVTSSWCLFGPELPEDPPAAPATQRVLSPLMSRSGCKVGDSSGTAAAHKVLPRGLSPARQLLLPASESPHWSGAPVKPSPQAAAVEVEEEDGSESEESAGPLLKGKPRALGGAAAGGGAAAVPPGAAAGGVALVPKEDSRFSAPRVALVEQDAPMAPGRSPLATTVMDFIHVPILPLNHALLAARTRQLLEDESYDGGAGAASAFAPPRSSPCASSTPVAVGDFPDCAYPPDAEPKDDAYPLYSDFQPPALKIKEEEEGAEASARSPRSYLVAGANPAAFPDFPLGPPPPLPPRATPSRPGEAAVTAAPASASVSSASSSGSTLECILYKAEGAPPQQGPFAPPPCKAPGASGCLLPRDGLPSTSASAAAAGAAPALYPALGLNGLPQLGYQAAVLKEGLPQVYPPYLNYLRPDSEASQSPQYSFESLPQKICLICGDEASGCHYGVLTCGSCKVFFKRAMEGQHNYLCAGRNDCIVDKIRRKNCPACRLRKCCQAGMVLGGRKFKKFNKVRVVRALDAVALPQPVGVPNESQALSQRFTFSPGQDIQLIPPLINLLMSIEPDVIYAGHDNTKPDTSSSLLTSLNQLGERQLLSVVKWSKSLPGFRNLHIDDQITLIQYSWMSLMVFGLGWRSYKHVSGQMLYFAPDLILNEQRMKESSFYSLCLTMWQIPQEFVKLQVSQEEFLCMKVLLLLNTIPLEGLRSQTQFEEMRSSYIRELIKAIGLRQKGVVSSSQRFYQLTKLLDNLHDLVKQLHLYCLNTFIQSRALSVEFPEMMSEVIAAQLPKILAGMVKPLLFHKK
# Sequence of Androgen Receptor/SRC-1 Co-activator, AR (gene 367) (P10275 whole entry, looked up, the tested form may be a part): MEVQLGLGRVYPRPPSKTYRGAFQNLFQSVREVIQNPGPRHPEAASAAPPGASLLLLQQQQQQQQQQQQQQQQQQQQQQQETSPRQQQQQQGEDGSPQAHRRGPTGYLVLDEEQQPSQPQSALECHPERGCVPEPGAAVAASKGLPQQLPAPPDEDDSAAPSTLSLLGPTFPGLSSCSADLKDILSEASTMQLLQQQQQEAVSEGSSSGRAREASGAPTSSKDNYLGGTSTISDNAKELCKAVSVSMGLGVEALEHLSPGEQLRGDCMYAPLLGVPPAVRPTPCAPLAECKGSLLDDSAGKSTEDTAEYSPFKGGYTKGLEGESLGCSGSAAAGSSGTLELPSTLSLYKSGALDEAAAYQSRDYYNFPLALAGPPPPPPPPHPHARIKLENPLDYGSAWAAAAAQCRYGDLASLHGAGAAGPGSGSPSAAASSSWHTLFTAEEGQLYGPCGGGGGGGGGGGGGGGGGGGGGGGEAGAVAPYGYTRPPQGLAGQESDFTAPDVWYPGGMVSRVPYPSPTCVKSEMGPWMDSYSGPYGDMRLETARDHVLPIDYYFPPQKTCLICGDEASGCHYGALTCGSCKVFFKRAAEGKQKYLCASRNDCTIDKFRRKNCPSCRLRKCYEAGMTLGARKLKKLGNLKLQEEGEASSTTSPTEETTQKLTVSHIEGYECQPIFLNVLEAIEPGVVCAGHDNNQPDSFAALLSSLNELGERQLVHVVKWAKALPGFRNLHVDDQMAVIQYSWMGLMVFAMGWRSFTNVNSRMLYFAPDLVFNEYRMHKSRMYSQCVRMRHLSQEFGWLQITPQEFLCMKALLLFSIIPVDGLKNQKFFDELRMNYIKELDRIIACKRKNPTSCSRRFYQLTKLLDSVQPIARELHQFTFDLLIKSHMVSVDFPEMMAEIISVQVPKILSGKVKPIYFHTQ
# Sequence of human Peroxisome Proliferator-activated Receptor alpha (PPARa), PPARA (gene 5465) (Q07869 whole entry, looked up): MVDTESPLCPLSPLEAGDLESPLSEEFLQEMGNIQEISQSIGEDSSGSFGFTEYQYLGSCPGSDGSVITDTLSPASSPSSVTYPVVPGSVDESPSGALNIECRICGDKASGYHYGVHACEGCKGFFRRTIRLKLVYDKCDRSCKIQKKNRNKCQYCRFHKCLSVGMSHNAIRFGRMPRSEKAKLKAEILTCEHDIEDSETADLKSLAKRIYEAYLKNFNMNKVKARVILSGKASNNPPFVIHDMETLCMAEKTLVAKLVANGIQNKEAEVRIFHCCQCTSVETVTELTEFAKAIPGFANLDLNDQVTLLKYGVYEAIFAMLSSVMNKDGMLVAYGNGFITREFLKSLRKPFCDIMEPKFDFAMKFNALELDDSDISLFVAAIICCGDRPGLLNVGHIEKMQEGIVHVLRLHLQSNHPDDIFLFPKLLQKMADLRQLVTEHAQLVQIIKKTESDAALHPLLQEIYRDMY
# Sequence of Estrogen receptor beta (Homo sapiens) (Q92731 whole entry, looked up, the tested form may be a part): as the sequence (Q92731 whole entry, looked up, the tested form may be a part) above
# Sequence of bovine Gamma-Aminobutyric Acid Type A Receptor Agonist (GABAR Agonist), GABRA1 (gene 780973) (P08219 whole entry, looked up): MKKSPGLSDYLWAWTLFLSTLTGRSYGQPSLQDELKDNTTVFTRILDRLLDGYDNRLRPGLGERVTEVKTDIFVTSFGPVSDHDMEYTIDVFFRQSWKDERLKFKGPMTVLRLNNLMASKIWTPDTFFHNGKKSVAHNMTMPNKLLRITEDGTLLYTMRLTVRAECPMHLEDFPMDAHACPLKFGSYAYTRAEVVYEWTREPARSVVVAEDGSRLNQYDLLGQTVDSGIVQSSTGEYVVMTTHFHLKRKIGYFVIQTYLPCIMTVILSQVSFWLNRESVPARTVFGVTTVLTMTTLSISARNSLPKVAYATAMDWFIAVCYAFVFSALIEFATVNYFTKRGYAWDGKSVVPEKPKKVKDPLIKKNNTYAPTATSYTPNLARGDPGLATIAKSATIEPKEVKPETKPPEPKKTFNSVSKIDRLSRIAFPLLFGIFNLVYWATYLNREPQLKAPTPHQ
smiles,measurement,setting,value
CCCCCCCCCC,outcome,[1],inactive
same,outcome,[2],inactive
same,outcome,[3],inactive
same,outcome,[4],inactive
same,outcome,[5],inactive
same,outcome,[6],inactive
same,outcome,PGR (gene 5241),inactive
Cc1nccn1-c1ccc(Sc2cccc(C3(C(N)=O)CCOCC3)c2)cc1,outcome,[7],inactive
same,AC50,NCBI gene 100848466,7.1 µM (active)
same,outcome,[2],inactive
same,outcome,[3],inactive
same,outcome,[4],inactive
same,AC50,[5],20.9 µM (active)
same,AC50,[6],32.3 µM (active)
same,outcome,[8],inactive
same,AC50,PGR (gene 5241),6.18 µM (active)
OC(Cn1cncn1)(Cn1cncn1)c1ccc(F)cc1F,outcome,[9],inactive
same,outcome,[2],inactive
same,outcome,[3],inactive
same,outcome,[5],inactive
O=c1[nH]cnc2c1ncn2[C@H]1CC[C@@H](CO)O1,outcome,[10],inactive
same,outcome,[2],inactive
same,outcome,[3],inactive
CCCCCCOC(=O)CC(CC(=O)OCCCCCC)(OC(=O)CCC)C(=O)OCCCCCC,outcome,[9],inactive
same,outcome,[2],inactive
same,outcome,[3],inactive
same,outcome,[4],inactive
same,outcome,[11],inactive
same,outcome,[12],inactive
same,outcome,[5],inactive
same,outcome,[6],inactive
Cn1cc[nH]c1=S,outcome,NCBI gene 100848466,inactive
same,outcome,[2],inactive
same,outcome,[3],inactive
same,outcome,[4],inactive
same,outcome,[5],inactive
same,outcome,[6],inactive
same,outcome,PGR (gene 5241),inactive
COc1cc(C(C)C)c2c(c1)S(=O)(=O)N(COc1cc(=O)n3cccc(OCCN4CCCCC4)c3n1)C2=O,AC50,[7],3.13 µM (active)
same,outcome,[13],inactive
same,outcome,[2],inactive
same,outcome,[3],inactive
same,AC50,[11],10.6 µM (active)
same,AC50,[12],18.1 µM (active)
same,outcome,[14],inactive
same,outcome,[8],inactive
CC(C)C(=O)Nc1ccc([N+](=O)[O-])c(C(F)(F)F)c1,outcome,NCBI gene 100848466,inactive
same,outcome,[13],inactive
same,outcome,[2],inactive
same,outcome,[3],inactive
same,outcome,[4],inactive
same,outcome,[6],inactive
same,outcome,[8],inactive
OC[C@H]1O[C@@H]2O[C@H]3[C@H](O)[C@@H](O)[C@@H](O[C@H]4[C@H](O)[C@@H](O)[C@@H](O[C@H]5[C@H](O)[C@@H](O)[C@@H](O[C@H]6[C@H](O)[C@@H](O)[C@@H](O[C@H]7[C@H](O)[C@@H](O)[C@@H](O[C@H]1[C@H](O)[C@H]2O)O[C@@H]7CO)O[C@@H]6CO)O[C@@H]5CO)O[C@@H]4CO)O[C@@H]3CO,AC50,[1],1.18 µM (active)
same,AC50,[13],0.472 µM (active)
same,outcome,[2],inactive
same,outcome,[3],inactive
same,outcome,[4],inactive
same,outcome,[5],inactive
same,outcome,[6],inactive
CCCCCCCC1CCC(=O)O1 (centres undefined),outcome,[15],inactive
same,outcome,[2],inactive
same,outcome,[3],inactive
same,outcome,[4],inactive
same,outcome,[5],inactive
same,outcome,[6],inactive
CCCCC(CC)C(=O)OCCOCCOCCOC(=O)C(CC)CCCC (centres undefined),outcome,[10],inactive
same,outcome,[1],inactive
same,outcome,[13],inactive
same,outcome,[2],inactive
same,outcome,[3],inactive
same,outcome,[4],inactive
same,outcome,[11],inactive
same,outcome,[12],inactive
same,outcome,[5],inactive
same,outcome,[6],inactive
CCc1cccc(CC)c1N,AC50,[13],10 µM (active)
same,outcome,[2],inactive
same,outcome,[3],inactive
same,outcome,[4],inactive
same,outcome,[11],inactive
same,outcome,[5],inactive
same,outcome,[6],inactive
same,outcome,PGR (gene 5241),inactive
